Screens from PubChem BioAssay.
RPL19A TOR yeast – RPL19A-GFP expression modulators in yeast, primary screen, cell-based, S. cerevisiae, multiplex flow cytometry, MLPCN | hit rate 0.3% among 330,000 | AID 2025, 2009 | S. cerevisiae RPL19A-GFP strain, 3 h; stronger effect = lower value | percent response vs DMSO, % at 10 µM;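 active = percent response vs DMSO below 50%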;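 note: median channel GFP fluorescence of the barcoded RPL19A-GFP strain; lower means less RPL19A-GFP as with rapamycin TOR inhibition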
AGP1 TOR yeast – modulators of AGP1-GFP expression in yeast TOR pathway, primary screen, cell-based, multiplex flow cytometry, S. cerevisiae, MLPCN library | 3 h; GFP as percent of DMSO wells | GFP response vs DMSO, % at 10 µM | hit rate 0.02% among 320,000 | AID 2066, 2009;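 active = GFP response relative to DMSO above a set limit, near screen average plus 3 SD, cut at about 150% in these data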;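 note: median GFP channel fluorescence of the gated AGP1 strain per well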
CIT2 TOR yeast – modulators of CIT2-GFP expression in yeast, primary screen, S. cerevisiae, GFP fusion, multiplex flow cytometry, MLPCN library | GFP response vs DMSO, % at 10 µM | S. cerevisiae CIT2-GFP strain, 3 h; 100 means same as DMSO wells | AID 2029, 2009 | hit rate 0.065% among 320,000;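 active = GFP response relative to DMSO above a set limit, near the screen mean plus 3 SD, cut at about 150% in these data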;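 note: ratio of well median GFP fluorescence to mean of DMSO wells on the plate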
LAP4-GFP MLPCN – modulators of LAP4-GFP expression in yeast, primary screen, S. cerevisiae, multiplex flow cytometry, MLPCN library | 3 h; median GFP as percent of DMSO wells | GFP response vs DMSO, % at 10 µM | AID 2023, 2009 | hit rate 0.34% among 320,000;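 active = GFP response vs DMSO above a set limit, about the screen mean plus 3 SD, cut at about 150% in these data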
MEP2-GFP yeast – modulators of MEP2-GFP levels in yeast, primary screen, S. cerevisiae, multiplex flow cytometry, MLPCN library | S. cerevisiae MEP2-GFP strain, 3 h; 100% = DMSO control level | GFP response vs DMSO, % at 10 µM | hit rate 0.51% among 330,000 | AID 2016, 2009;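 active = GFP response versus DMSO above a set limit, roughly screen mean plus 3 SD, cut at about 180% in these data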;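 note: median GFP fluorescence of the barcode-gated MEP2-GFP cells per well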
LAP4-GFP pick2 – LAP4-GFP expression modulators in yeast, confirmation, cell-based, second cherry pick, flow cytometry. shares compounds with LAP4-GFP MLPCN. S. cerevisiae LAP4-GFP strain, 3 h. GFP response vs DMSO, % at 10 µM. hit rate 20% among 590;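 active = GFP signal as percent of the solvent control above about 150%, meaning raised reporter expression, limit read from the data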
MEP2-GFP pick2 – modulators of MEP2-GFP levels in yeast, confirmation, S. cerevisiae, flow cytometry GFP, second cherry picks; shares compounds with LAP4-GFP MLPCN; S. cerevisiae MEP2-GFP strain, 3 h; GFP response vs DMSO, % at 10 µM; hit rate 10% among 590;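 active = GFP signal above 150% of the solvent control wells, that is a rise of more than half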;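 note: median channel GFP fluorescence of all gated yeast cells per well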
RPL19A GFP CP2 – RPL19A-GFP modulators in TOR pathway yeast, confirmation, cell-based, S. cerevisiae, flow cytometry, second cherry pick. shares compounds with LAP4-GFP MLPCN. S. cerevisiae RPL19A-GFP strain, 3 h; stronger effect = lower value; 100% means same as DMSO wells. GFP response vs DMSO, % at 10 µM. hit rate 3% among 590. AID 2623, 2010;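 active = under 65% GFP response relative to DMSO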;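 note: median GFP channel fluorescence per well over the all cells gate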
CIT2-GFP pick2 – modulators of CIT2-GFP expression in yeast, confirmation, flow cytometry, second cherry pick, single plex; shares compounds with LAP4-GFP MLPCN; S. cerevisiae CIT2-GFP strain, 3 h; DMSO control wells read 100%; GFP response vs DMSO, % at 10 µM; hit rate 8% among 590; AID 2624, 2010;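 active = GFP response vs DMSO above about 150%, limit read from the data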;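 note: median green fluorescence per well over all gated yeast cells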
AGP1-GFP pick2 – AGP1-GFP expression modulators, hit retest, confirmation, cell-based, flow cytometry, S. cerevisiae, cherry pick set 2; AID 2643, 2010; percent response vs DMSO, % at 10 µM; S. cerevisiae AGP1-GFP strain, 3 h; shares compounds with LAP4-GFP MLPCN; 590 tested, under 10 active;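 active = over 150 percent of DMSO response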;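 note: median GFP channel fluorescence over all cells without mother daughter split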
s288c autofluor – compound autofluorescence in yeast s288c, dose response, artefact control for yeast TOR pathway GFP screen, s288c strain | S. cerevisiae s288c, 520 nm autofluorescence, flow cytometry, 3 h; stronger effect = higher value; zero means same as solvent-only cells | shares compounds with LAP4-GFP MLPCN | AID 2757, 2010 | fluorescence change (kMESF span) at 33 µM | 610 tested, under 10 active;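 active = fluorescence span over the dose series, or activity score, above about 33, limit read from the data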
s288c autofl DR – autofluorescence of compounds in yeast s288c, dose response, artefact control for yeast TOR pathway GFP screen, primary hits, KU SAR, s288c parental; shares compounds with LAP4-GFP MLPCN; S. cerevisiae s288c parental, compound autofluorescence, flow cytometry, 3 h; fluorescence change (span) at 33 µM; 110 tested, under 10 active; AID 488829, 2010;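 active = fluorescence change span, or the activity score built from it, above 25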
TORC1 bypass – wild-type yeast growth inhibition sparing TORC1 bypass cells, mechanism study for yeast TOR pathway GFP screen, BY4741 wild type, TORC1 bypass strain | shares compounds with LAP4-GFP MLPCN | S. cerevisiae BY4741 spot growth rating, 48-72 h; stronger effect = lower value | growth rating (0-3) at 30 µM | 120 tested, under 10 active;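 active = growth rating at most 1 for wild type yeast while the TORC1 bypass strain still grows fully, rated 3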
Of the large screens only hits and unclear results are named; the others gave an inactive call (follow-up assays come after a bar, where shown). Rows were chosen to be rich in hits. Some 0.92% of all compounds tested hit in one or more screens of this group.

O=C(Nc1cccc(-c2csc(Nc3ccccc3)n2)c1)c1ccccc1	LAP4-GFP MLPCN 153 | LAP4-GFP pick2 inactive | MEP2-GFP pick2 inactive | RPL19A GFP CP2 inactive | CIT2-GFP pick2 inactive | AGP1-GFP pick2 inactive | s288c autofluor inactive
COc1cc(C(=O)COC(=O)c2ccco2)cc(OC)c1OC	LAP4-GFP MLPCN 186 | LAP4-GFP pick2 inactive | MEP2-GFP pick2 inactive | RPL19A GFP CP2 inactive | CIT2-GFP pick2 inactive | AGP1-GFP pick2 inactive
COc1ccc(NC(=O)CSc2nnnn2C2CC2)cc1S(=O)(=O)N1CCOCC1	none
COc1ccc2nccc(/C=C/c3ccnc4ccc(OC)cc34)c2c1	none | LAP4-GFP pick2 inactive | MEP2-GFP pick2 inactive | RPL19A GFP CP2 inactive | CIT2-GFP pick2 inactive | AGP1-GFP pick2 inactive
O=C1/C(=C\c2ccc(O)c(O)c2)SC(=S)N1Cc1ccccc1	CIT2 TOR yeast 203, LAP4-GFP MLPCN 219, MEP2-GFP yeast 409 | s288c autofluor 33
CCN(CC(=O)Nc1ccc(Cl)c(C(F)(F)F)c1)CC(=O)NC1CCS(=O)(=O)C1 (stereo unspecified)	none | LAP4-GFP pick2 inactive | MEP2-GFP pick2 inactive | RPL19A GFP CP2 inactive | CIT2-GFP pick2 inactive | AGP1-GFP pick2 inactive
COC(=O)C(C)Oc1ccc(Cc2ncc(C(F)(F)F)cc2Cl)cc1 (stereo unspecified)	none
CC(CCCCCCCCC(=O)O)N(CCO)C(=O)OC(C)(C)C (stereo unspecified)	none
c1ccc(Nc2nc(-c3ccccn3)cs2)cc1	none
Oc1ccc(Cl)cc1CNCC1CCCCC1	none
CN(c1ccccc1)c1ccc(/C=C/[N+](=O)[O-])cc1	LAP4-GFP MLPCN 154 | LAP4-GFP pick2 inactive | MEP2-GFP pick2 inactive | RPL19A GFP CP2 inactive | CIT2-GFP pick2 inactive | AGP1-GFP pick2 inactive
CC(C)c1nnc(NC(=O)c2ccc3c(c2)OCO3)s1	none
Cc1cc(C(=O)COC(=O)Cc2ccc(Cl)cc2)c(C)n1C	none
C[C@]12C=CC(=O)C=C1CC[C@@H]1[C@@H]2[C@@H](O)C[C@@]2(C)[C@H]1CC[C@]2(O)C(=O)COC(=O)CCC(=O)NCCc1ccc(O)cc1	none
CCc1sc(C(=O)Nc2nc(-c3ccccn3)cs2)cc1C	LAP4-GFP MLPCN 191 | LAP4-GFP pick2 212 | MEP2-GFP pick2 155 | RPL19A GFP CP2 inactive | CIT2-GFP pick2 inactive | AGP1-GFP pick2 inactive | s288c autofluor inactive
COc1ccc(/C=C/C(=O)NC(=S)NNC(=O)c2cnccn2)cc1	LAP4-GFP MLPCN 225 | s288c autofluor inactive | s288c autofl DR inactive | TORC1 bypass inactive
CC(C)Cn1c(N)c(C(=O)COC(=O)c2c(O)c(Cl)cc(Cl)c2Cl)c(=O)n(C)c1=O	AGP1 TOR yeast 320, CIT2 TOR yeast active, LAP4-GFP MLPCN active, MEP2-GFP yeast active | LAP4-GFP pick2 inactive | MEP2-GFP pick2 inactive | RPL19A GFP CP2 inactive | CIT2-GFP pick2 inactive | AGP1-GFP pick2 inactive
COc1ccc(NC(=O)CN(C)S(=O)(=O)c2cnc[nH]2)cc1Cl	none
Cc1nnsc1S(=O)c1ccc(Cl)cc1 (stereo unspecified)	none
COc1cccc(C(=O)NCCS(=O)(=O)NCc2ccco2)c1	LAP4-GFP MLPCN 150.6 | LAP4-GFP pick2 inactive | MEP2-GFP pick2 inactive | RPL19A GFP CP2 inactive | CIT2-GFP pick2 inactive | AGP1-GFP pick2 inactive
O=C(CN1CCN(c2ccccc2F)CC1)c1c[nH]c2ccccc12	LAP4-GFP MLPCN 159 | LAP4-GFP pick2 inactive | MEP2-GFP pick2 inactive | RPL19A GFP CP2 inactive | CIT2-GFP pick2 inactive | AGP1-GFP pick2 inactive
COc1ccc2nc(Cl)cc(Cl)c2c1	none
Cc1nnc(NC(=O)c2oc3ccccc3c2C)s1	none
CSCC[C@H](NC(=O)c1cccs1)c1nnc2ccccn12	none
O=C(NC(=S)NNC(=O)c1cnccn1)c1ccc(F)cc1	LAP4-GFP MLPCN 232 | s288c autofluor inactive | s288c autofl DR inactive | TORC1 bypass inactive
CN1CCN(C(c2ccc(C(F)(F)F)cc2)c2ccc3cccnc3c2O)CC1 (stereo unspecified)	LAP4-GFP MLPCN 322 | s288c autofluor inactive | s288c autofl DR inactive | TORC1 bypass inactive
CC(C(=O)NCc1ccccc1)N1CCN(c2ccc(F)cc2)CC1 (stereo unspecified)	none
O=C(NCC(=O)N1CCC(N2CCCCC2)CC1)C1CCCCC1	RPL19A TOR yeast 26, MEP2-GFP yeast 230 | LAP4-GFP pick2 inactive | MEP2-GFP pick2 inactive | RPL19A GFP CP2 inactive | CIT2-GFP pick2 inactive | AGP1-GFP pick2 inactive
CCNc1nc(Cl)nc(N(NC(C)=O)C(C)CC)n1 (stereo unspecified)	none | LAP4-GFP pick2 inactive | MEP2-GFP pick2 inactive | RPL19A GFP CP2 inactive | CIT2-GFP pick2 inactive | AGP1-GFP pick2 inactive
CC(C)C[C@]1(c2ccccc2)ON(c2ccccc2C(F)(F)F)C1=O	none | LAP4-GFP pick2 inactive | MEP2-GFP pick2 inactive | RPL19A GFP CP2 inactive | CIT2-GFP pick2 inactive | AGP1-GFP pick2 inactive | s288c autofluor inactive
